# Screening data (PubChem BioAssay)
# USP17 inh = blocks human USP17 ubiquitin-rhodamine cleavage; A8MUK1; purified USP17, Ub-rhodamine cleavage fluorescence, 3 h; inhibition, % at 50 µM; 6.5% of 47,000 active; AID 1645855
# USP8 block = human USP8 deubiquitinase inhibition; P40818; purified USP8, Ub-rhodamine cleavage fluorescence, 30 min; inhibition, % at 20 µM; 4.2% of 47,000 active; AID 1645853
# USP30 inh = inhibitors of human USP30 deubiquitinase; Q70CQ3; purified USP30, Ub-rhodamine cleavage fluorescence; inhibition, % at 25 µM; 5.3% of 47,000 active; AID 1645860
# Starred values were filed as active, the others as inactive; i = inactive; . = no result shown. Sampled rows, rich in hits. Any-hit rate of the full collection: about 12%. Rule as the data show it: active = inhibition above about 30%; inactive = the rest.
SMILES,USP17 inh,USP8 block,USP30 inh
Cc1ccc(Cn2nnc3c(=O)[nH]c(C4CCN(C(=O)c5c(F)cccc5F)CC4)nc32)cc1,-2,0,14
O=C(COc1cc([N+](=O)[O-])cc2cccnc12)NCCC1=CCCCC1,86*,98*,37*
Cn1nc(-c2nc(-c3ccccc3)no2)c2c1CCN(C(=O)C1CCCC1)C2,64*,6,-15
Cn1c(=O)c2c(nc3n(CC(O)c4ccccc4)c(-c4ccc(Cl)cc4)cn23)n(C)c1=O (stereo unspecified),-8,-30,1
CCOc1ccccc1NC(=O)Cn1c(=O)n(CCCC(=O)N2CCc3ccccc3C2)c(=O)c2ccccc21,15,7,45*
CCn1c(COc2ccc(OC)cc2)nnc1SCc1ccccc1Cl,19,5,32*
CCS(=O)(=O)N1CCCc2ccc(NS(=O)(=O)c3ccc(OC)c(C)c3)cc21,-4,-3,-12
Cc1sc(-c2ccccn2)nc1OC(=O)c1cccc(Cl)c1Cl,77*,-225,82*
O=C(Nc1cnc(-c2cccnc2)nc1)C1CCC1,10,23,19
COc1cccc(C(=O)NCC(c2cccc3ccccc23)N2CCOCC2)c1 (stereo unspecified),.,-5,-5
CC(=O)c1cccc(NC(=O)c2ccc3noc(-c4ccc(F)cc4)c3c2)c1,0,-42,41*
COc1cc2c(=O)n(CCC(=O)NCC3CCCO3)c(=O)n(CC(=O)c3ccccc3)c2cc1OC (stereo unspecified),6,0,23
CC(C)(C)c1cc(C(=O)NCc2cnc(C3CCCCO3)nc2)n[nH]1 (stereo unspecified),0,0,3
CCn1c(COc2ccccc2OC)nnc1SCc1ccccc1,-9,3,9
COCCn1c(Cc2cccn2C)nnc1SCC(=O)Nc1ccc(C(C)=O)cc1,0,0,-13
CCN1CCN(S(=O)(=O)c2ccc3c(c2)NC(=O)CC(C)S3)CC1 (stereo unspecified),-18,1,-16
CN(C)C(Cc1ccccc1)C(=O)c1ccc2c(c1)NC(=O)CO2 (stereo unspecified),-1,-1,-1
Cc1ccc([N+](=O)[O-])cc1S(=O)(=O)Nc1cc2sc(=O)oc2c2ccccc12,67*,89*,-10
Cc1nc2cc(NC(=O)c3ccc(N4CCCC4)nn3)ccc2s1,.,-35,-1
COc1ccccc1S(=O)(=O)N1CCN2Cc3ccccc3N(C)CC2C1 (stereo unspecified),-136,-279,i
COc1ccccc1CNC(=O)c1oc(=O)c2ccccc2c1-c1ccc(C)cc1,21,10,40*
CCc1cc(=O)n(CC(=O)Nc2cc(C)ccc2OC)c(N2CCOCC2)n1,36*,14,59*
O=C1NCCNC(=O)C2(C/C=C/COc3ccccc31)CCCN(Cc1cncs1)C2 (stereo unspecified),-1,11,-1
CCOC(=O)c1c(N)n(CC(C)NC(=O)C2CC2)c2nc3ccccc3nc12 (stereo unspecified),30*,25,-40
O=C(C1CCCN(c2nc3ncccc3n3cccc23)C1)N1CCN(c2ccccn2)CC1 (stereo unspecified),-153,-117,i
SMILES,USP17 inh,USP8 block,USP30 inh
O=S(=O)(c1ccc(Br)cc1)N1CCC(N2CCOCC2)CC1,-3,-2,9
COc1cccc(N2CCN(C(=O)CC(c3cccc(F)c3)n3cccc3)CC2)c1 (stereo unspecified),11,1,-135
O=C(Nc1ccccc1F)c1nnn(-c2ccccc2)n1,0,-2,0
CC(=O)N1c2ccccc2NC2=C(C(=O)CC(c3ccco3)C2)C1c1ccc(Cl)cc1 (stereo unspecified),18,43*,-56
CCOc1ccc2[nH]c(=O)c(CN(Cc3ccc4c(c3)OCO4)C(=O)Nc3ccccc3)cc2c1,6,3,-11
CC(C)CCCCCCCCCCC(=O)N(C)[C@H](CO)C(=O)N[C@H](C)C(=O)NCC(=O)N(C)C1C(=O)N[C@@H](C)C(=O)NC(C(=O)O)Cc2ccc(O)c(c2)-c2cc1ccc2O (stereo partly specified),7,1,33*
CC(C)C(NC(=O)c1ccccn1)c1nc2ccccc2[nH]1 (stereo unspecified),6,8,15
COc1ccc(S(=O)(=O)N2CCOC(c3ccccc3)C2)cc1OC (stereo unspecified),-8,-1,-15
Cc1ccc(NC(=O)N2Cc3cccn3-c3ccccc32)cc1C,-10,9,3
Cn1cc(S(=O)(=O)N2CCCCCC2)cc1C(=O)Nc1cccc(F)c1,16,2,10
Cn1cc(-c2cnc(-c3cccc(F)c3)nc2)cc1C(=O)NCc1cccnc1,51*,1,3
O=C(CC(c1cccc(F)c1)n1cccc1)NCc1ccccc1 (stereo unspecified),8,-53,0
O=C(c1cccc(Cl)c1)N1CCN(c2nnc3ccccn23)CC1,1,-4,1
